Experiment [1] is described as follows: viability loss in pontine glioma line – cell-based, SU-DIPG-XIII, MIPE4.0, CellTiter-Glo, qHTS, dose response (AID 1347061; cut-off not given, nearly all actives have AC50 up to about 37 µM;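 note: cells exposed to compound for 48 hours before readout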). Conditions: CellTiter-Glo ATP luminescence. A general note: ATP-based viability assays read luminescence as a measure of living cells.
Experiment [2] can be described thus: viability loss in pontine glioma line – cell-based, JHH-DIPG-1, MIPE4.0, CellTiter-Glo, qHTS, dose response (AID 1347062; cut-off not given, nearly all actives have AC50 up to about 27 µM;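 for AC50: cells exposed to compound for two days before readout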). The following applies: JHH-DIPG-1 viability, CellTiter-Glo ATP luminescence.
Experiment [3] can be described thus: viability loss in pontine glioma line – cell-based, SU-DIPG-IV, MIPE4.0, CellTiter-Glo, qHTS, dose response (AID 1347063; cut-off not given, nearly all actives have AC50 up to about 30 µM;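 note: compound exposure lasted 48 hours before the viability readout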). The following applies: CellTiter-Glo ATP luminescence.
The nature of experiment [4]: growth inhibition of DIPG cells – cell-based, MIPE4.0 library, CellTiter-Glo luminescence, qHTS (AID 1347066; cut-off not given, nearly all actives have AC50 up to about 30 µM;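 note: cells exposed to compound for 48 hours before readout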). Conditions: SU-DIPG-VI viability, CellTiter-Glo ATP luminescence.
Experiment [5] deals with ATP-dependent translocase ABCB1 (Homo sapiens) (UniProt P08183). In words: P-glycoprotein substrate transport blockade – cell-based (AID 377; in the data active = fluorescence slope change above about 50%). The following applies: MDR1-expressing cells, fluorescent substrate accumulation slope; stronger effect = higher value; concentration not given here.
Chain of ATP-dependent translocase ABCB1 (Homo sapiens) (P08183 whole entry, looked up): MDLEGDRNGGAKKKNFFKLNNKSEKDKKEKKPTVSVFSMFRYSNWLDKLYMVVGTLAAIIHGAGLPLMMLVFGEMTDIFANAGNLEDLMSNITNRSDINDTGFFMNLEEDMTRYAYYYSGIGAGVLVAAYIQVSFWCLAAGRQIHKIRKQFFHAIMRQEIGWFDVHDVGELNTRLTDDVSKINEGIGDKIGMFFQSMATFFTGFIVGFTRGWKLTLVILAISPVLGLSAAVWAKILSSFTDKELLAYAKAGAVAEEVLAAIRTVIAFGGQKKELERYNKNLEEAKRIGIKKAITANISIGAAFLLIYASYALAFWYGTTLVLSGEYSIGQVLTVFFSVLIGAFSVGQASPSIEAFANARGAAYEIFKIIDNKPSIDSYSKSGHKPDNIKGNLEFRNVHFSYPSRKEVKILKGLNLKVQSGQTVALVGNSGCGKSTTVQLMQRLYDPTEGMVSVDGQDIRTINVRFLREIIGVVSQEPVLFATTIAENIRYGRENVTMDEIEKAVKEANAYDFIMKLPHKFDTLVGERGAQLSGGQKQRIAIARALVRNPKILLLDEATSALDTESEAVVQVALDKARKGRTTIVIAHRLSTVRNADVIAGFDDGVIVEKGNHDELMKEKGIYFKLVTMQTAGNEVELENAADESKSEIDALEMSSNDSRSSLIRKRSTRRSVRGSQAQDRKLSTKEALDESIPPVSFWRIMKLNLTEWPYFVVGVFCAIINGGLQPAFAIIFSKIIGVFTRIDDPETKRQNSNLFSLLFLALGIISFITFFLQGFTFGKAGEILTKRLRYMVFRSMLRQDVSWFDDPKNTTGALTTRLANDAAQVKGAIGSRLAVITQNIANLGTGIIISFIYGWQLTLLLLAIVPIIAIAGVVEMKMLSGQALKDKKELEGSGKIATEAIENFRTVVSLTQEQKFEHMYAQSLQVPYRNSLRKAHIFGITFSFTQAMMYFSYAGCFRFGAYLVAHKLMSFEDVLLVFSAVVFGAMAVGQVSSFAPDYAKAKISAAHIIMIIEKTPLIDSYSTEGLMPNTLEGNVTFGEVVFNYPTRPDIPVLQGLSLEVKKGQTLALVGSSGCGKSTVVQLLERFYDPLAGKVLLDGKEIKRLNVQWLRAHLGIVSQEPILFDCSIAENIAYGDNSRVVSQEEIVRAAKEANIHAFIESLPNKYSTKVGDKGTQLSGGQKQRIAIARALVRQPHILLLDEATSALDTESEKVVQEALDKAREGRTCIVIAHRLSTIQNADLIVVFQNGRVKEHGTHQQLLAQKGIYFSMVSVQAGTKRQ
Experiment [6] in a line: GFP-Q80 aggregate reduction, neuronal-like cells, cell-based, NGF-treated PC12, GFPQ80 (AID 1614).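 Note: lower means fewer inclusions and 0 means no inclusions at all.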 Conditions: PC12 NGF-treated GFP-polyQ80 inclusion reduction.
Experiment [7] in a line: compounds altering circadian rhythm period length – cell-based, LOPAC library, luminescence reporter (AID 2774).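 Note: values are relative to mean of DMSO wells on each plate.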 The following applies: circadian reporter cells, at 7 µM, actives lie on both sides.
In experiment [8] the test system is Hepatitis C virus NS3 helicase. In words: blockers of NS3h binding to ssDNA – biochemical, fluorescence polarization, LOPAC1280 library, primary screen (AID 687035; in the data active = inhibition above about 37%). Conditions: Purified HCV NS3 helicase, Cy5-dT15 ssDNA binding fluorescence polarization; stronger effect = higher value; concentration not given here.
Experiment [9] in a line: compounds altering Cy5-DNA-NS3h complex signal – biochemical, LOPAC1280, artefact control for HCV NS3 helicase inhibitor project (AID 687037). The following applies: Cy5-DNA-NS3h complex fluorescence interference counterscreen. (In general: A counterscreen serves to expose hits that act by an unwanted route or on another target.)
Experiment [10] in a line: viability loss in pontine glioma line – cell-based, SU-DIPG-XVII, MIPE5.0, CellTiter-Glo, qHTS, dose response (AID 1347060; cut-off not given, nearly all actives have AC50 up to about 26 µM). Conditions: CellTiter-Glo ATP luminescence.
Experiment [11] is described as follows: viability loss in pontine glioma line – cell-based, SU-DIPG-XIII, MIPE5.0, CellTiter-Glo, qHTS, dose response (AID 1347064; cut-off not given, nearly all actives have AC50 up to about 23 µM). The following applies: CellTiter-Glo ATP luminescence.
Experiment [12] is described as follows: viability loss in pontine glioma line – cell-based, SU-DIPG-XXV, MIPE5.0, CellTiter-Glo, qHTS, dose response (AID 1347065; cut-off not given, nearly all actives have AC50 up to about 26 µM;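 note: cells exposed to compound for 48 hours before ATP readout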). Conditions: CellTiter-Glo ATP luminescence.
Experiment [13] in a line: JHH-DIPG-1 glioma cell viability, MIPE5.0 library, CellTiter-Glo luminescence, qHTS (AID 1347067; cut-off not given, nearly all actives have AC50 up to about 26 µM;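 note: cells exposed to compound for 48 hours before readout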). Conditions: JHH-DIPG-1 glioma viability, CellTiter-Glo ATP luminescence.
The nature of experiment [14]: growth inhibition of DIPG cells – cell-based, MIPE5.0 library, qHTS (AID 1347068; cut-off not given, nearly all actives have IC50 up to about 30 µM). Conditions: SU-DIPG-XXV viability. A general note: qHTS replaces the single test concentration by a dilution series.
Experiment [15] in a line: blockers of cellular phospholipid synthesis – cell-based, LOPAC library, screen 4, primary screen (AID 1347384). Conditions: animal cells, phospholipid biosynthesis inhibition screen; at 10 µM.
Experiment [16] is described as follows: growth inhibition, single agent or in combination, cell-based, chromothripsis tumors, cisplatin or BGB combos (AID 1671449; in the data active = inhibition above about 80%;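 note: cells exposed for 96 hours; 0% = vehicle DMSO and 100% = killing by high DMSO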). The following applies: LFS_MB_P medulloblastoma cells.
Experiment [17] can be described thus: growth inhibition, single agent and combos, cell-based, chromothripsis tumors, cisplatin or BGB combos (AID 1671450; in the data active = inhibition above about 80%;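 note: cells exposed to compound for four days; 0% = vehicle DMSO and 100% = cell killing by high DMSO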). The following applies: HDN33 neuroblastoma cells, stronger effect = higher value.
A short description of experiment [18]: growth inhibition, single agents and combos, ICB984, cell-based, cisplatin or BGB combos, synergistic combos for chromothripsis tumors (AID 1671451).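 Note: cells exposed for 96 hours before readout; 0% = vehicle DMSO and 100% = killing by high DMSO.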 Conditions: ICB984 medulloblastoma cells, drug combinations, stronger effect = higher value.
Experiment [19] relates to Aerobactin synthetase IucA (Klebsiella pneumoniae). Briefly: inhibition of K. pneumoniae IucA enzyme – biochemical, Tocris library, absorbance (AID 1345561).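 Note: 100% = enzyme without compound and 0% = no enzyme.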 The following applies: purified IucA enzyme assay, absorbance (OD) read-out; stronger effect = lower value;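 tested at 8 µM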.

A word on the AC50: it is the midpoint of the concentration-response curve, whichever way the signal moves. One may read the inhibition as the drop in the measured response relative to a control, in per cent. As usually defined, the remaining activity is the signal under treatment as a percentage of the control signal.

Several values for one entry are separate records, joined by “and”; a condition that tells them apart may be missing. Identical values can stand only once. Inconclusive results are not listed. More than one record can exist for a structure, and the calls need not agree. Activity calls are given as the source filed them. Unless noted, the rule behind the calls is not given here.

Consider `Cc1cccc(Nc2ccncc2S(=O)(=O)NC(=O)NC(C)C)c1`, for which the call in experiment [1], in [2], in experiment [3] and in experiment [4] was inactive.

Regarding `CN[C@@H]1[C@H](O)[C@H](NC)[C@H]2O[C@@]3(O)C(=O)C[C@@H](C)O[C@H]3O[C@@H]2[C@H]1O`, the fluorescence slope change in experiment [5] is 67% (active). The inclusion score in [6] amounted to 1.5. For the same molecule, the AC50 was 4.69 µM (active) in experiment [1], 1.05 µM (active) in experiment [2], 332 nM (active) in [3] and 1.48 µM (active) in experiment [4].

For the molecule `Cn1c(=O)c2[nH]cnc2n(C)c1=O`, in experiment [5], the fluorescence slope change was 7.6% (inactive) and 62.3% (active). The same molecule displayed an inclusion score in experiment [6] of 1.5. For the same molecule, the period change in experiment [7] is 0.14 h (inactive). Further, the inhibition was -2% (inactive) in experiment [8]; 15.2% (inactive) and -21.4% (inactive) and -26.2% (inactive) in [16] (at 0.5 µM, stronger effect = higher value); -5.83% and -14.3% and -19.1% in experiment [16] (measured here: combination with BGB IC20, at 0.005 µM); -32.6% and -34.3% and -25.4% in experiment [16] (measured here: combination with BGB IC40, at 0.005 µM); -28.1% and -16.1% and -10.3% in [16] (measured here: combination with BGB IC40, at 0.05 µM); 57.5% and -49.4% and -30.2% in [16] (measured here: combination with cisplatin, at 0.5 µM, stronger effect = higher value). Further, the inhibition in experiment [16] (measured here: combination with cisplatin, at 5 µM, stronger effect = higher value) was -12.8% and -12% and -12.6%; in experiment [17] (BGB combo, at 5 µM) it was -6.91% and -17% and -18.3%; in experiment [17] (at 0.5 µM), 1.38% (inactive) and 2.18% (inactive) and -18.5% (inactive); in experiment [17] (cisplatin combo, at 5 µM), 14.2% and 15.4% and -46.9%; in experiment [17] (measured here: with BGB IC20 combination, at 0.5 µM) it was 4.11% and 8.06% and -21.1%; in experiment [17] (measured here: with cisplatin IC20 combination, at 0.5 µM), 9.64% and 13.8% and 3.17%. The inhibition is -10.4% and -21.4% and -26.1% in experiment [17] (single agent, at 5 µM); -1.06% and -2.94% and -4.47% in [18] (BGB IC20 combo, at 0.005 µM); -42.4% and 6.67% and -13.1% in [18] (BGB IC40 combo, at 0.005 µM); -45.5% and -37.4% and -12% in experiment [18] (BGB IC40 combo, at 0.05 µM); -27.5% (inactive) and -16.4% (inactive) and -30.3% (inactive) in [18] (at 0.5 µM); -49.6% and -37.4% and -12% in experiment [18] (cisplatin combo, at 0.05 µM). In addition, the inhibition in experiment [18] (cisplatin combo, at 0.5 µM) is -29.5% and -23.4% and -59.1%; in [18] (cisplatin combo, at 5 µM) it was -24.5% and 11.4% and -42.2%; in experiment [18] (measured here: 5 uM single agent, at 5 µM) it was -5.05% and -45.4% and 1.22%. In addition, in experiment [9], the fluorescence ratio (interference) was 0.9 (inactive). In addition, the molecule was classed as inactive in experiment [10], in [1], in experiment [2], in [3], in [11] and in [12]. For the same molecule, the molecule was called inactive in [4], in [13], in [14] and in [15].

Regarding `CN(C)CC/C=C1\c2ccccc2COc2ccccc21`, the fluorescence slope change in experiment [5] was 109% (active). In [7], the period change is 0.025 h (inactive). The inhibition in experiment [8] is -5% (inactive). Besides, in [9], the fluorescence ratio (interference) was 1 (inactive). Besides, the call in experiment [15] was inactive.

Take `CC(C)Oc1ccc2c(=O)c(-c3ccccc3)coc2c1`: the molecule was called inactive in experiment [10], in experiment [1], in [2], in [3], in experiment [4] and in experiment [13]. The molecule was classed as inactive in experiment [14].

Regarding `C[C@H](CCC(=O)O)[C@H]1CC[C@H]2[C@@H]3C(=O)C[C@@H]4CC(=O)CC[C@]4(C)[C@H]3CC(=O)[C@]12C`, the fluorescence slope change in experiment [5] is 97.9% (active).

Turning to `C[C@]12CCC(=O)C=C1CC[C@@H]1[C@@H]2[C@@H](O)C[C@@]2(C)[C@H]1CC[C@]2(O)C(=O)COC(=O)CCC(=O)O`, the period change in [7] is -0.475 h (inactive).

As for `COc1ccc([C@@H]2Sc3ccccc3N(CCN(C)C)C(=O)[C@@H]2OC(C)=O)cc1`, in [5], the fluorescence slope change is 71.5% (active). Besides, the period change in [7] was 0.035 h (inactive). For the same molecule, the inhibition in experiment [8] is -1% (inactive). Further, in experiment [9], the fluorescence ratio (interference) was 1.1 (inactive). Further, in experiment [19], the remaining activity was 113% (inactive). Also, the call in [10], in experiment [11], in experiment [12], in experiment [13], in experiment [14] and in experiment [15] was inactive.

Source of the values: PubChem BioAssay.
